# Shown are actives, neighbours in structure and some others; about 2% of the full set was active somewhere.
# LYPLA2 counter: blocks human lysophospholipase 2, a PME1 counter-screen | O95372 | recombinant LYPLA2, FP-Rh probe fluorescence polarization | inhibition, % at 5.9 µM | 320,000 compounds, 0.38% hits | AID 2177;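 active = inhibition above the screen-wide mean plus 3 SD, limit set per campaign, cut at about 26% in these data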;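 also: 0% = LYPLA2 with DMSO and 100% = wells lacking LYPLA2 enzyme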
# Target sequence (O95372 whole entry, looked up): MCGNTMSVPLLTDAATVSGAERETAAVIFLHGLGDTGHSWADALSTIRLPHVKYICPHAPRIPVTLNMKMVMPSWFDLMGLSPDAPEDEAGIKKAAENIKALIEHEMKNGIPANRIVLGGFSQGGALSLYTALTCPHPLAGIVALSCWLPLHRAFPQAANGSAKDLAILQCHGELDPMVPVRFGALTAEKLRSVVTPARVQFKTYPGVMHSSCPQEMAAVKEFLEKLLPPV
# GSTO1 counter: GSTO1 inhibition, counter-screen for RBBP9 inhibitors | P78417 | recombinant GSTO1, activity-based probe fluorescence polarization | inhibition, % at 5.96 µM | 300,000 compounds, 1.1% hits;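 active = inhibition above the campaign mean inhibition plus 3 SD, cut at about 35% in these data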;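 also: 0% = GSTO1-1 with DMSO and 100% = wells lacking GSTO1-1 enzyme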
# Target sequence (P78417 whole entry, looked up): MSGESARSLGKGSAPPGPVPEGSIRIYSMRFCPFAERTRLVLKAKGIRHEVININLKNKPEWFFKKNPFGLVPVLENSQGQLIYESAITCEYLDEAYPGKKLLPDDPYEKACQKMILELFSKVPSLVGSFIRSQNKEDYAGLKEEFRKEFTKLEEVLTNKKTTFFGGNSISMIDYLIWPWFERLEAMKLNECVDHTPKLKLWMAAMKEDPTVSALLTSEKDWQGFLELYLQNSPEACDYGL
# LYPLA1 inh: counter-screen for PME1 inhibitors: inhibitors of human LYPLA1; recombinant LYPLA1, FP-Rh probe fluorescence polarization; inhibition, % at 5.9 µM; 320,000 compounds, 0.16% hits;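 active = inhibition above the mean of all tested compounds plus 3 SD, set per campaign, cut at about 14% in these data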;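 also: inhibitors block serine hydrolase probe labeling of LYPLA1 so polarization falls; 0% = enzyme with DMSO and 100% = wells lacking LYPLA1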
# PREPL inhibitor: inhibits the human prolyl oligopeptidase-like enzyme | inhibition, % at 5.96 µM | 320,000 compounds, 0.68% hits | recombinant PREPL, fluorescence polarization activity-based probe | Q4J6C6;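 also: 0% = enzyme with DMSO and 100% = wells lacking enzyme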
# Fam108B inh: blocks mouse Fam108B hydrolase in RBBP9 counter-screen. 300,000 compounds, 0.33% hits. inhibition, % at 9.51 µM. AID 1947. recombinant Fam108B, FP-Rh probe fluorescence polarization;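 active = inhibition above the screen mean inhibition plus 3 SD, computed separately per campaign, cut at about 18% in these data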;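 also: inhibitors lower polarization as less probe binds the enzyme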
# PME-1 inh: blocks human protein phosphatase methylesterase 1; Q9Y570; recombinant PME-1, FP-Rh probe fluorescence polarization; inhibition, % at 5.9 µM; 320,000 compounds, 0.53% hits;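 active = inhibition above the campaign mean of all compounds plus 3 SD, cut at about 26% in these data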;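 also: competitive labeling of PME-1 active site by serine hydrolase directed probe; 0% = PME-1 with DMSO and 100% = wells lacking PME-1 enzyme; inhibitors block probe labeling so polarization falls and inhibition rises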
# PREPL inh cf: confirmation of human PREPL enzyme inhibitors. 2,000 compounds, 67% hits. recombinant PREPL, fluorescence polarization activity probe. shares compounds with PREPL inhibitor. inhibition, % at 5.96 µM. AID 2803;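 also: 0% = protein with DMSO and 100% = wells lacking protein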
# * marks the source's active call; other numbers are inactive results; / = not tested or not shown; ! = a repeat was not active. Rule as the data show it, unless noted: active = inhibition above about 43%; inactive = the rest.
SMILES,LYPLA2 counter,GSTO1 counter,LYPLA1 inh,PREPL inhibitor,Fam108B inh,PME-1 inh,PREPL inh cf
COc1ccc(C)cc1Nc1n[n+](-c2ccccc2)c(-c2c(Cl)cccc2Cl)s1,-6,17,1,11,5,9,/
O=C(c1cc2cc(Cl)ccc2[nH]1)N1CCN(c2ccc(F)cc2)CC1,10,2,-1,2,9,-3,/
COc1cc(C(=O)NCC2CCCO2)ccc1OCc1ccc(Cl)cc1 (centres undefined),1,/,-2,34,/,4,/
Nc1cc(N)cc(-c2nc3ccccc3[nH]2)c1,-9,-7,-9,49*,17,32*,13
CCc1ccccc1NC(=O)CN1CCN(C(=O)c2cccc(-n3cnnn3)c2)CC1,-2,/,-2,65*,/,-2,6
N#Cc1ccc(CN2CCN(C(=O)c3ccc(S(=O)(=O)N4CCCCCC4)cc3)CC2)cc1,11,/,1,5,/,6,/
CC(NC(=O)C1CC1)C(c1cccs1)N1CCN(c2ccccc2)CC1 (centres undefined),6,1,-2,13,2,1,/
O=C1C=C(Nc2ccc(F)cc2)c2ccccc2C1=O,6,/,0,20,/,0,/
COc1ccc(Oc2ccc(C(F)(F)F)cc2NC(=O)c2ccc(F)cc2)cc1,-7,-6,-4,-7,-8,-5,/
COC(=O)c1ccc([N+](=O)[O-])cc1N1C(=O)C2C3CCC(C3)C2C1=O (centres undefined),-10,5,-1,6,-3,5,/
Cc1ccc(C)c(N2CCN(C(=S)Nc3ccc4nc(N5CCN(C)CC5)cc(C)c4c3)CC2)c1,1,7,2,53*,0,0,37
CCCN(CCC)C(=O)CSc1nc2n[nH]c(C)c2c(=N)n1-c1ccc(OCC)cc1,-4,-3,-5,55*,-1,4,41
O=C(CC1CCCC1)Nc1ccc(Br)cc1,-5,-1,-1,-10,-2,-1,/
CN(C)c1ccc(/C=N/NC(=S)NCc2ccccc2)cc1,8,-3,0,51*,8,5,55*
CN(CC(=O)Nc1ccc(Cl)cc1)C(=O)c1cccc(S(=O)(=O)N2CCN(Cc3ccccc3)CC2)c1,-6,5,-4,55*,-1,-5,68*
Cc1ccc(-c2csc(N3CCN(c4cc5c(cc4Cl)nc(-c4ccncc4)n5CCN4CCCCC4)CC3)n2)cc1,-5,11,-2,45*,-1,5,37
CCOC(=O)c1sc(NCc2ccco2)c(-c2nc3ccccc3s2)c1N,4,1,4,45*,7,9,46*
CN(C)CCCN1c2ccccc2Sc2ccc(Cl)cc21,6,2,2,45*!,2,2,45*
CC(C(=O)Nc1ccc(N2CCOCC2)cc1)N1C(=O)NC(C)(C)C1=O (centres undefined),1,/,-3,3,/,1,/
Cc1ccccc1C1NC(=O)Cc2ccccc21 (centres undefined),3,6,1,-2,1,2,/
CCOc1ccc(OCc2ccc(C(=O)Nc3ccc(Cl)cn3)o2)cc1,-1,0,-5,-4,-7,-14,/
COc1ccc(Nc2nc(N3CCCC3)c3ccccc3n2)cc1,1,-4,5,77*,-1,-105,62*
CCC(=O)NC(=S)Nc1ccc(NC(=O)c2ccccc2[N+](=O)[O-])cc1,14,-5,0,-2,7,-1,/
COC(=O)CCCC1=CC2=CC(=O)C(C)(OC(=O)c3cccs3)C(=O)C2=CN1CCc1c[nH]c2ccccc12 (centres undefined),1,27,-2,45*,-1,16,22
CCCOc1ccccc1-n1sc2c(c1=S)-c1cc(OC)cc3c1N(C(=O)C3=O)C2(C)C,3,-15,-5,52*,9,4,57*
SMILES,LYPLA2 counter,GSTO1 counter,LYPLA1 inh,PREPL inhibitor,Fam108B inh,PME-1 inh,PREPL inh cf
Cc1ccc(C)c(N2CCN(C(=S)Nc3ccc4nc(N5CCOCC5)cc(C)c4c3)CC2)c1,5,2,-6,54*,7,6,39
COc1ccc2[nH]c(C)c(C(=O)CN3CCN(C/C=C/c4ccccc4)CC3)c2c1,5,-3,1,44*,0,2,35
COc1cccc(CNC(=O)c2cc(COc3c(F)cccc3F)on2)c1,0,-2,1,50*,-2,-3,-2
O=C(O)/C=C\C(=O)Nc1ccccc1C(=O)N1CCN(c2ccc(Cl)cc2)CC1,11,-7,6,19,-2,0,/
COc1ccc(-c2cn[nH]c2-c2ccc(OCc3ccccc3)cc2O)cc1OC,2,-17,-6,49*,3,7,32
O=C(Nc1cccc(NC(=O)c2ccc(Br)o2)n1)c1ccc(Br)o1,-9,6,-8,-1,-14,-17,/
Cc1ccccc1OCCC(=O)Nc1ccc2c(C)cc(=O)oc2c1,-4,5,1,-25,1,-6,/
COc1ccc(C)cc1Nc1n[n+](-c2ccccc2)c(-c2ccc(OC)c(OC)c2OC)s1,-2,2,3,53*,6,3,60*
C#CCOCCOCCOCCNc1nc(N2CCN(C(=O)CCCCCCCCCCNC(=O)[C@H](CCCCN)n3cc(CCO)nn3)CC2)nc(N2CCN(C(=O)CCCCCCCCCCNC(=O)[C@H](CCCCN)n3cc(CCO)nn3)CC2)n1,-1,3,2,58*,0,-3,47*
CC(=O)N1CCN(c2ccc(NCc3ccc4c(c3)OCO4)cc2)CC1,6,27,0,72*,2,2,12
O=C(Nc1ccc2nc(-c3ccco3)c(-c3ccco3)nc2c1)N1CCN(c2ccccn2)CC1,-7,33,-6,74*,10,3,38
COc1ccc(NC(=O)CSc2ccc3nnc(CCNC(=O)c4ccccc4)n3n2)cc1OC,-3,5,-1,-4,2,-2,/
CC(=O)c1sc(NC(=O)CCNC(=O)c2ccco2)nc1-c1ccccc1,2,-4,-3,-5,1,6,/
O=C(C[n+]1ccc(/C=C/c2ccccc2)cc1)c1ccc2c(c1)OCCO2,8,5,-7,63*,-3,-1,43
C#CCOCCOCCOCCNc1nc(N2CCN(C(=O)CCCCCCCCCCNC(=O)[C@H](CCCCN)n3cc(CCCC(=O)O)nn3)CC2)nc(N2CCN(C(=O)CCCCCCCCCCNC(=O)[C@H](CCCN=C(N)N)n3cc(C[C@@H](C)CC)nn3)CC2)n1,-10,-10,-8,44*,-3,-5,35
CCN(C(=O)COC(=O)c1cccc(NS(=O)(=O)c2ccc(F)c(F)c2)c1)C1CCS(=O)(=O)C1 (centres undefined),-5,-1,-2,-4,-7,-8,/
Cc1ccc(NC(=O)CN2C(=O)S/C(=C\c3cc(C)n(C)c3C)C2=O)cc1,-18,-1,-11,1,-9,-11,/
O=C(Cc1ccc(Cl)cc1)NCCc1c[nH]c2ccccc12,1,9,1,-2,3,3,/
Cc1nc2ccccn2c1C(=O)OCC#N,4,-1,-2,6,1,3,/

# Source: PubChem BioAssay
